Assay [1] relates to Plasmodium falciparum Sir2 (PF13_0152, Sir2A). The experiment in a line: pfSir2 binders on small-molecule microarrays, primary screen, biochemical, small-molecule microarray, 635 nm fluorescence (AID 1098).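 Note: score merges spot fluorescence intensity with its signal-to-noise ratio.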 The note with it: small-molecule microarray binding, fluorescence 635 nm; higher = more signal.
Assay [2] can be described thus: small-molecule microarray binders of probe aDKK1, primary screen, biochemical, biotinylated probe, 635/667 nm fluorescence (AID 1099).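 Note: score merges 667nm spot fluorescence with signal to noise across triplicate slides.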 The note with it: higher = more signal.
The nature of assay [3]: small-molecule microarray binders of probe aCHRDL2, primary screen, biochemical, biotinylated probe, 635/667 nm fluorescence (AID 1100). The note with it: higher = more signal.
Assay [4] in a line: splicing luciferase reporter signal modulators, primary screen, spliceosome inhibition project, cell-based, HEK293, splice +/- reporter (AID 1101).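 Note: HEK293 cells carrying a splicing-competent luciferase reporter gene; test concentration not given here.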 The note with it: luminescence, 24 h, higher = more signal, called active from +8 up or from −8 down.
Assay [5] has as its target Fibroblast growth factor 10 (Homo sapiens) (UniProt O15520). The experiment in a line: FGF10 binders on small-molecule microarrays, primary screen, biochemical, small-molecule microarray, 635 nm fluorescence (AID 1102). To be noted: FGF10 binding, fluorescence 635 nm, higher = more signal.
Assay [6] relates to glycogen synthase kinase-3 (GSK3A per assay name; protocol says GSK3B). The assay is described as follows: GSK3 binders on small-molecule microarrays, primary screen, biochemical, small-molecule microarray, 635 nm fluorescence, GSK3A (AID 1103). Note: the record names both GSK3A and GSK3B. The note with it: small-molecule microarray binding, fluorescence 635 nm; higher = more signal.
For assay [7], the target named is Epidermal growth factor receptor (Homo sapiens) (UniProt P00533). The experiment in a line: EGFR binders on small-molecule microarrays, primary screen, biochemical, small-molecule microarray, 635 nm fluorescence (AID 1104).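 Note: score merges 667 nm emission intensity with spot signal to noise over triplicate slides.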 The note with it: EGFR binding, higher = more signal.
Sequence of Epidermal growth factor receptor (Homo sapiens) (P00533 whole entry, looked up): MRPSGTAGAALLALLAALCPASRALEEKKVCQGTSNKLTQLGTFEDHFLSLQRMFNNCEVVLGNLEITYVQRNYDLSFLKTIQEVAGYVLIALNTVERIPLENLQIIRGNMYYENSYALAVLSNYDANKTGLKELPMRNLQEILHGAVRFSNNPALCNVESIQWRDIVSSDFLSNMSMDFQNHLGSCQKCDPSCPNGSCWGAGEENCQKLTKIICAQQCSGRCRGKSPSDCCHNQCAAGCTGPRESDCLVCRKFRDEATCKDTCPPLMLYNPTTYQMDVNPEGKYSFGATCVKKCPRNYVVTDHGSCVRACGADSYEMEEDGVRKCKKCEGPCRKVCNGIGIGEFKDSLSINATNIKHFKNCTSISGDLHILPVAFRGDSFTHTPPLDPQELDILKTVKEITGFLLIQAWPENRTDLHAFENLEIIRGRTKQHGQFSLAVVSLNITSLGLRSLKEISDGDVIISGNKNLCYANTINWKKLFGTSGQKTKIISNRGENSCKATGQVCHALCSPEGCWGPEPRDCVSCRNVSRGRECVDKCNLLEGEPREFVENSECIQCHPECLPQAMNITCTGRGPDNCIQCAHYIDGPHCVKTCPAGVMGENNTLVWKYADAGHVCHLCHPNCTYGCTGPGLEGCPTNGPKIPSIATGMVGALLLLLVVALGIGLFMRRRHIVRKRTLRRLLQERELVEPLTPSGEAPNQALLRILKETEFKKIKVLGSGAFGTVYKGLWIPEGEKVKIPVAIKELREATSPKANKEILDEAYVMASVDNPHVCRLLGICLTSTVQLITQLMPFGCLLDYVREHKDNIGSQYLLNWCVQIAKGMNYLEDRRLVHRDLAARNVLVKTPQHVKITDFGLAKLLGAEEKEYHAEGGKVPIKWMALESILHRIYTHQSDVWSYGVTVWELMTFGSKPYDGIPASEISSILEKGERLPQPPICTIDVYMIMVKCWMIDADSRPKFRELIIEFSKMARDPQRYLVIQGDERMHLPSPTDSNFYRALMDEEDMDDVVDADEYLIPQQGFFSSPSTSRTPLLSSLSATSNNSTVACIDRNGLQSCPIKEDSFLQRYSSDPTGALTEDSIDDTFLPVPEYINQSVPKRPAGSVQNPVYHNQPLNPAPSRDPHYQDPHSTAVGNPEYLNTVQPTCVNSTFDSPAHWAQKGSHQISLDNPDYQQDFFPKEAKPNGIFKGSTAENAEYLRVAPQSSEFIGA
The target in assay [8] is Follistatin-related protein 3 (Homo sapiens) (UniProt O95633). The experiment in a line: FSTL3 binders on small-molecule microarrays, primary screen, biochemical, small-molecule microarray, 635 nm fluorescence (AID 1105).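 Note: score merges emission near 667 nm and signal to noise per printed spot across three slides.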 The note with it: FSTL3 binding, higher = more signal.
Sequence of Follistatin-related protein 3 (Homo sapiens) (O95633 whole entry, looked up): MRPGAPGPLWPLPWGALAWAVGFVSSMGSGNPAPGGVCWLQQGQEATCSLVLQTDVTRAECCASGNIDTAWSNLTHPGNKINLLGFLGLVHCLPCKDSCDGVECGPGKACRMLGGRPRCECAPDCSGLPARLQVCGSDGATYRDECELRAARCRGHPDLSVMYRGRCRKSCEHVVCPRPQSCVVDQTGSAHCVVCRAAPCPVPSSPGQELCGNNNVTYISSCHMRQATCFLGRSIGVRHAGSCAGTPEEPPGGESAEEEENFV
In assay [9] the target is Dickkopf-related protein 1 (Homo sapiens) (UniProt O94907). The assay is described as follows: DKK1 binders on small-molecule microarrays, primary screen, biochemical, small-molecule microarray, 635 nm fluorescence scan (AID 1106).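 Note: score merges emission near 667 nm with signal to noise over three replicate slides.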 The note with it: DKK1 binding, higher = more signal.
Sequence of Dickkopf-related protein 1 (Homo sapiens) (O94907 whole entry, looked up): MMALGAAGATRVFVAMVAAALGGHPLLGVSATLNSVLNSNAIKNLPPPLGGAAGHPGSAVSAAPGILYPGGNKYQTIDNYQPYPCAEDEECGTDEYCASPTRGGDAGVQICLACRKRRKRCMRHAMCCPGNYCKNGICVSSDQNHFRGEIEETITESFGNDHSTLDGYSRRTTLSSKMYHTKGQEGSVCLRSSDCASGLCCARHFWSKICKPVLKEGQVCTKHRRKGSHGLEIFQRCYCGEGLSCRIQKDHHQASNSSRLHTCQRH
The test system of assay [10] is Inhibin beta A chain (activin A). The experiment in a line: INHBA (activin A) binders on microarrays, primary screen, biochemical, small-molecule microarray, 635 nm fluorescence scan (AID 1107).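 Note: mouse activin A protein probed at 4.33 µg/mL on printed slides; score merges bound-protein fluorescence near 667 nm with spot signal-to-noise.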 To be noted: small-molecule microarray binding, higher = more signal.
In assay [11] the test system is Human papillomavirus type 1a protein E7 (residues 44-93). The experiment in a line: HPV1a E7 fragment binders on microarrays, primary screen, biochemical, small-molecule microarray, residues 44-93, 635 nm fluorescence (AID 1108).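 Note: E7 fragment applied at 1 µg/mL in TBST for 1 h at 4 C; score combines spot fluorescence with its signal to noise ratio.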 The note with it: small-molecule microarray binding, fluorescence 635 nm; higher = more signal.
Assay [12] can be described thus: modulators of HCV replicon luciferase signal, primary screen, HCV replication inhibitor project, Huh7 cells, luciferase reporter (AID 1109).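 Note: huh7 hepatoma cells harbouring a luciferase neomycin HCV replicon reporter; luciferase luminescence as measure of HCV replicon replication; test concentration not given here.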 The note with it: 48 h, higher = more signal. For orientation: In antiviral work, replicon cells carry a viral genome segment that copies itself.
Assay [13] concerns the target Left-right determination factor 2 (Homo sapiens) (UniProt O00292). The assay is described as follows: LEFTY2 binders on small-molecule microarrays, primary screen, biochemical, small-molecule microarray, 635 nm fluorescence scan (AID 1110). The note with it: LEFTY2 binding, higher = more signal.
In assay [14] the target is Calmodulin-1 (Homo sapiens) (UniProt P0DP23). The assay is described as follows: CALM1 binders on microarrays, EGTA buffer, profiling panel, biochemical, small-molecule microarray, Cy5-labelled CALM1 (AID 1111).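 Note: labelled calmodulin applied in Tris saline Tween buffer holding calcium plus EGTA and DTT.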 To be noted: Cy5-CALM1 binding fluorescence, higher = more signal.
Assay [15] has the same target. The assay is described as follows: calcium-bound CALM1 binders on microarrays, profiling panel, artefact control for SMM control-protein annotation, biochemical, small-molecule microarray, Cy5-labelled CALM1, plus calcium (AID 1112).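 Note: score merges spot fluorescence with signal to noise from triplicate slides.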 The note with it: Cy5-CALM1 binding fluorescence, higher = more signal.
Assay [16] is described as follows: small-molecule microarray binders of probe aWnt5a, primary screen, biochemical, biotinylated probe, 635/667 nm fluorescence (AID 1113).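 Note: score merges 667 nm fluorescence intensity with signal-to-noise per printed feature.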 To be noted: higher = more signal.
Assay [17] is described as follows: small-molecule microarray binders of probe aShh, primary screen, biochemical, biotinylated probe, 635/667 nm fluorescence (AID 1114).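 Note: probe is biotin-labelled aShh protein from a stem cell growth factor screen; measures binding of labelled protein to compounds printed on the slide; score merges feature fluorescence at 667 nm with signal-to-noise.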 The note with it: higher = more signal.
The nature of assay [18]: small-molecule microarray binders of probe aNog, primary screen, biochemical, biotinylated probe, 635/667 nm fluorescence (AID 1115).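 Note: probe is biotinylated aNog protein used at 0.15 µg/mL for 1 h at 4 C; z-score combines 667 nm fluorescence of each spot with its signal to noise.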 To be noted: higher = more signal.
Assay [19] concerns the target Torsin-1A-interacting protein 1 (Homo sapiens) (UniProt Q5JTV8). The assay is described as follows: LAP1 binders from COS7 cell lysate, primary screen, small-molecule microarray, 635/667 nm fluorescence (AID 1116). The note with it: COS7-hLAP1 lysate binding, 635 nm fluorescence, higher = more signal.
The target in assay [20] is Alpha-bungarotoxin (Bungarus multicinctus) (UniProt P60615). The assay is described as follows: alpha-bungarotoxin binders on microarray, profiling panel, artefact control for SMM control protein annotation, biochemical, small-molecule microarray, Alexa647 label, 635/667 nm fluorescence (AID 1117). To be noted: alpha-BTX-A647 binding fluorescence, higher = more signal.
Sequence of Alpha-bungarotoxin (Bungarus multicinctus) (P60615 whole entry, looked up): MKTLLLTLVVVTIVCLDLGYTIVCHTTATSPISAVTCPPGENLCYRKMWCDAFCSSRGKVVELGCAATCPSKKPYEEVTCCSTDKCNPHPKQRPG

The values below come from PubChem BioAssay.

“And” between values parts separate entries of the source, which are not always exact repeats. Identical values can stand only once. The source made the active and inactive calls.

Sequence of Torsin-1A-interacting protein 1 (Homo sapiens) (Q5JTV8 whole entry, looked up): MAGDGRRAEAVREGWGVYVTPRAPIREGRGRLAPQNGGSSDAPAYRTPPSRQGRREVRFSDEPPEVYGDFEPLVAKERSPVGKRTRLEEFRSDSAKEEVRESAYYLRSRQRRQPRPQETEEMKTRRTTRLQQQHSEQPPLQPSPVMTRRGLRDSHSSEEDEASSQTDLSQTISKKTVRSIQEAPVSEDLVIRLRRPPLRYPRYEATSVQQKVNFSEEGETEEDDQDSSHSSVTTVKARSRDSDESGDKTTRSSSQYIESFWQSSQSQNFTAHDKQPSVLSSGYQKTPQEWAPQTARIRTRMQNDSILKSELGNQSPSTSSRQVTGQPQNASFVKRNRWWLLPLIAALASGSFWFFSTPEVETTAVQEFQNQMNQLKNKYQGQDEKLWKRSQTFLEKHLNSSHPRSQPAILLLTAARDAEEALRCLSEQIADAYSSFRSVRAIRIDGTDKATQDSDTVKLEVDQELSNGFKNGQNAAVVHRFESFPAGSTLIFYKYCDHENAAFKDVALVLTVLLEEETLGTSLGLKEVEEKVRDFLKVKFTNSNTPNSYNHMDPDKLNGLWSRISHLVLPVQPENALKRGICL
Sequence of Left-right determination factor 2 (Homo sapiens) (O00292 whole entry, looked up): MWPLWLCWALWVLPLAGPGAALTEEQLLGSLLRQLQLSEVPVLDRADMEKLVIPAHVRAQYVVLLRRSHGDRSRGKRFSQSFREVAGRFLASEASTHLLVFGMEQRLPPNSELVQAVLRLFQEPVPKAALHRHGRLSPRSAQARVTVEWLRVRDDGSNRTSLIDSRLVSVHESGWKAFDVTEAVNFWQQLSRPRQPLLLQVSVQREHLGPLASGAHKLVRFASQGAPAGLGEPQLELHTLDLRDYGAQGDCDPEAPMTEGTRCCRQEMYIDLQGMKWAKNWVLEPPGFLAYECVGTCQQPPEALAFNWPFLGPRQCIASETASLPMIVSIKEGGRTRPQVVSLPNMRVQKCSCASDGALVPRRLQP
Sequence of Fibroblast growth factor 10 (Homo sapiens) (O15520 whole entry, looked up): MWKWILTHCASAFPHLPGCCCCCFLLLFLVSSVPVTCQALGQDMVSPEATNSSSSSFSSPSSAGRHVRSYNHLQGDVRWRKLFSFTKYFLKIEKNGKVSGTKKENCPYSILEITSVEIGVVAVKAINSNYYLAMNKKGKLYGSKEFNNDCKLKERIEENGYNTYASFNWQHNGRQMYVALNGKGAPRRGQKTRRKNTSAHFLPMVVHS

For `C=CCN(CCCC)C(=O)C(c1cccs1)N(C(=O)/C=C\C(=O)O)c1c(Cl)cccc1CO` (stereo not given), the composite z-score in assay [1] is 0.129 and 1.61; in [2], -0.0631 and -0.131; in [3], 1.25 and 0.906; in assay [5] it was -2.81 and -1.97; in assay [6], -0.944 and -0.892; in [7], -2.16 and -2.02. Moreover, the composite z-score in assay [8] was -1.44 and -2.65; in [9], -3.42 and -2.44; in [10], -3.52 and -2.04; in [11], -1.23 and -1.01; in assay [13] it was -3.75 and -3.83; in [14], -0.731 and -0.883. In addition, the composite z-score is 0.215 and 0.584 in [15]; -0.328 and -0.303 in [16]; -0.0769 and -0.221 in assay [17]; -0.0173 and -0.0409 in [18]; -1.53 and -1.41 in assay [19]; -1.09 and -1.15 in assay [20]. Also, the z-score in assay [4] was 0.173 (inactive) and 0.771 (inactive); in assay [12] it was -0.765 and -0.992.

On to `C=CCN(C(=O)C(c1cccs1)N(C(=O)/C=C\C(=O)O)c1c(Cl)cccc1CO)C(C)(C)C` (stereo not given), for which the composite z-score in assay [1] is 1.25 and -0.0135; in assay [2], 0.352 and 0.285; in [3], 1.38 and 1.31; in assay [5], -2.54 and -1.41; in assay [6] it was -2.14 and -1.33; in [7] it was -2.12 and -2.63. For the same compound, the composite z-score in [8] was -2.45 and -2.23; in assay [9] it was -3.69 and -3.04; in assay [10], -3.4 and -1.92; in assay [11] it was -1.05 and -0.821; in assay [13], -4.4 and -3.37; in [14], -1.1 and -0.796. For the same compound, the composite z-score in assay [15] was 0.802 and 0.271; in assay [16] it was -0.304 and -0.202; in [17], -0.0769 and -0.138; in assay [18], -0.263 and -0.036; in [19] it was -1.05 and -1.62; in assay [20], -1.29 and -1.31. In addition, the z-score in assay [4] is -0.321 (inactive) and -0.297 (inactive); in [12] it was -0.814 and -1.62.

For `CCOC(=O)C[C@H]1[C@H](OC(=O)c2ccccc2-c2ccccc2)[C@@H](NC(=O)c2ccccc2)c2cc(OCCCO)ccc2N1C(=O)c1ccc2ccccc2n1`, the composite z-score is -0.134 and 0.522 in assay [1]; 0.298 and -0.106 in [2]; 0.229 and 0.0414 in assay [3]; 0.97 and 0.586 in assay [5]; 0.612 and 0.576 in [6]; 0.284 and 0.207 in assay [7]. Further, the composite z-score was 0.47 and 0.8 in assay [8]; 0.452 and 0.19 in assay [9]; 0.227 and 0.981 in assay [10]; 0.288 and 1.08 in [11]; 0.668 and 0.619 in [13]; -0.118 and 1.47 in [14]. Further, the composite z-score in assay [15] was -0.148 and 0.227; in assay [16] it was 0.0324 and -0.108; in assay [17], -0.2 and 0.0078; in [18], -0.122 and 0.386; in assay [19] it was 0.491 and 0.364; in assay [20], 0.328 and 0.833. Besides, the z-score in [4] is -0.0583 (inactive) and -0.0708 (inactive); in [12], -1.19 and -0.583.

As to `Cc1ccc(S(=O)(=O)N[C@H]2COC(=O)[C@@H](C)COC(=O)[C@H](C)NC(=O)CC=C[C@H]2C)cc1`, the composite z-score in [1] is 0.163; in assay [2], -0.45; in assay [3] it was -0.972; in assay [5], 0.752; in [6], 0.393; in assay [7], 0.554. For the same compound, the composite z-score is 0.804 in assay [8]; 0.881 in assay [9]; -0.108 in assay [10]; -0.799 in assay [11]; 0.715 in assay [13]; -0.82 in assay [14]. The composite z-score in [15] was -0.994; in assay [16], 0.027; in [17] it was 0.0538; in [18], -0.234; in assay [19] it was 1.09; in assay [20] it was -0.458. Besides, the values for the z-score in assay [4] and in [12] were 0.00442 (inactive) and -0.128, respectively.

For the compound `COCn1c2ccccc2c2nnc(C(C)=O)nc21`, the composite z-score is -0.137 and 0.312 in assay [1]; -0.228 and -0.221 in assay [2]; -0.42 and -0.408 in assay [3]; 0.529 and 0.182 in [5]; -0.0671 and 0.0307 in assay [6]; 0.574 and 0.979 in [7]. Moreover, the composite z-score in assay [8] is 0.383 and 0.277; in [9], 0.808 and 0.152; in assay [10] it was 0.12 and 0.483; in assay [11], -0.421 and 0.238; in assay [13], 0.486 and 0.305; in assay [14], -0.338 and -0.015. Also, the composite z-score in assay [15] is -0.462 and -0.409; in [16], -0.182 and -0.124; in assay [17], -0.282 and -0.0769; in assay [18], -0.294 and -0.158; in [19] it was 0.184 and 0.0111; in assay [20], 0.0727 and 0.378. The z-score in assay [4] was -0.592 (inactive) and -0.85 (inactive); in assay [12] it was -0.366 and 0.141.
